# According to PubChem BioAssay (NCATS):
# “And” between values parts separate entries of the source, which are not always exact repeats. Equal entries are not always repeated. Inconclusive results are not listed. Values without a mark were called inactive. The source made the active and inactive calls. Calls come from the whole dose curve; as a rule, active = well fitted curve in the direction sought with a large enough effect; inconclusive = small, poorly fitted or top-dose-only effect, or another doubt; inactive = no such curve, though single readings can be large or run the other way.
# Test: qHTS Assay for Identifying Gametocytocidal Compounds (AID 743244);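 for max response: actives lower the fluorescent signal which means gametocytes are killed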
# Conditions: P. falciparum 3D7 stage III-V gametocytes, alamarBlue, 72 h; max response: stronger effect = lower value
# Description: Malaria cases and deaths have dropped 50% in 29 countries since 2000 due to the combined effects of long-lasting insecticidal bednets, indoor residual spraying, and artemisinin-based combination therapies (ACTs). This success has raised hopes for malaria eradication and consequently stimulated interest in developing new reagents that block gametocyte transmission such as novel and safe gametocytocidal drugs. However, previous drug development efforts have focused primarily on the asexual parasites that cause symptoms, but not malaria transmission. Consequently, patients can remain infectious for weeks after the clearance of asexual parasites and clinical symptoms. To be transmitted from person to person via a mosquito, the parasites must switch from asexual to sexual development and produce male and female gametocytes. Malaria gametocytes consist of five stages (I, II, III, IV and V). The late stage gametocytes (III, IV and V) are difficult to be cultured in vitro and the long lifespan of mature gametocytes allows them being transmitted from host to mosquitoes unless they are completely eliminated by gametocytocidal agents. To identify gametocytocidal compounds which are capable of killing late stage P. falciparum gametocytes, a high throughput gametocyte viability assay was employed. This assay uses oxidoreduction indicator, alamarBlue, as a general measure of metabolic activity of gametocytes. Within live cells, the nonfluorescent resazurin is reduced to resorufin, a bright red fluorescence dye. Fluorescence decreases upon treatment of gametocytocidal compounds. P. falciparum gametocyte (3D7 strain) was used in this study.
# The 1536-well gametocycidal viability assay was based on the previous method of Tanaka et al. Stage III-V gametocytes were tested against three compound libraries, including 4265 compounds from NCGC pharmaceutical collection, 400 from Malaria Box library, and 550 from an internal collection of kinase inhibitors. Briefly, 2.5 ul/well incomplete medium was dispensed into each well of 1,536-well plates using the Multidrop Combi followed by 23 nl compound transferring using the NX-TR Pintool (WAKO Scientific Solutions, San Diego, CA). Then, 2.5 ul/well of gametocytes was dispensed with a seeding density of 20,000 cells/well using the Multidrop Combi. The assay plates were incubated for 72 h at 37C with 5% CO2. After addition of 5 ul/well of 2X AlamarBlue dye (Life Technologies, cat. no. DAL1100), the plates were incubated for 24 h at 37C with 5% CO2 and then were read in a fluorescence detection mode (Ex = 525 nm, Em = 598 nm) on a ViewLux plate reader (PerkinElmer).
# % is set by controls: 0 for no effect and ±100 for the full control effect; potency is the fitted concentration of half-maximal effect.
SMILES,max response,Potency
COc1ccc(CNC(=O)/C=C/c2ccc3[nH]cc(CCN(C)C)c3c2)cc1,-2.88%,
Cc1ccccc1-n1c(CF)nc2ccc(N)cc2c1=O,-0.397%,
Cc1cc(C)cc(C(=O)OC2C[C@H]3CC[C@@H](C2)N3C)c1 (stereo not given in full),23%,
CCCN1CCc2cccc3c2[C@H]1Cc1ccc(O)c(O)c1-3,,2.82 µM (active)
COC([CH2][Hg])CNC(=O)c1ccccc1OCC(=O)O (stereo not given),2.8%,
O=C1C[C@@H]2OCC=C3CN4CC[C@]56c7ccccc7N1[C@H]5[C@H]2[C@H]3C[C@H]46 (tested in a mixture with another compound),12.7% and 17.6%,
C=CCN1CCC23c4c5ccc(O)c4O[C@H]2C(=O)CC[C@@]3(O)C1C5 (stereo not given in full),7.07%,
CN(C)[C@@H]1C(=O)C(C(N)=O)=C(O)[C@@]2(O)C(=O)C3=C(O)c4c(O)ccc(Cl)c4[C@@](C)(O)[C@H]3C[C@@H]12,3.58%,
CC12NC(Cc3ccccc31)c1ccccc12 (stereo not given),3.88%,
CC(=O)OO,-9.86%,
CCCC(=O)OC(C(Cl)(Cl)Cl)P(=O)(OC)OC (stereo not given),-0.455%,
NC(N)=NOCC[C@H](N)C(=O)O,-9%,
C[C@H]1CC[C@]2(NC1)O[C@H]1C[C@H]3[C@@H]4CC[C@H]5C[C@@H](O[C@@H]6O[C@H](CO)[C@H](O[C@@H]7O[C@H](CO)[C@@H](O)[C@H](O[C@@H]8OC[C@@H](O)[C@H](O)[C@H]8O)[C@H]7O[C@@H]7O[C@H](CO)[C@@H](O)[C@H](O)[C@H]7O)[C@H](O)[C@H]6O)CC[C@]5(C)[C@H]4CC[C@]3(C)[C@H]1[C@@H]2C,6.32%,
N[C@@H](Cn1oc(=O)[nH]c1=O)C(=O)O,11.5%,
CCC(=O)O[C@@](Cc1ccccc1)(c1ccccc1)[C@@H](C)CN(C)C,5.87%,
C[N+]1(C)CCOC(O)(c2ccc(-c3ccc(C4(O)C[N+](C)(C)CCO4)cc3)cc2)C1 (stereo not given),5.92%,
CCCCC[C@@H](O)C1C(=O)OC(C)[C@H](O)/C=C/C=C/C=C/C=C/C=C(\C)C(O)C(O)C(O)C[C@H](O)C[C@H](O)C[C@H](O)C[C@H](O)C[C@@H]1O (stereo not given in full),0.532% and 10.2%,
CCN(CC)C(=O)/C(Cl)=C(\C)OP(=O)(OC)OC,-6.42%,
CCCCCCCCCCCCCC(=O)O[C@@H]1[C@@H](C)[C@@]2(O)[C@@H](C=C(CO)C[C@@]3(O)C(=O)C(C)=C[C@@H]23)C2C(C)(C)[C@@]21OC(C)=O (stereo not given in full),-2.77%,
Clc1ccccc1Cl,10.6%,

SMILES,max response,Potency
CC(C)(C)c1o[nH]c(=O)c1CC(N)C(=O)O (stereo not given),2.4%,
O=S(=O)(O)c1cc(O)ccc1O,6.77%,
CC(=O)[C@H]1CC[C@H]2[C@@H]3CC[C@@H]4C[C@H](O)CC[C@]4(C)[C@H]3CC[C@]12C,-3.94%,
Clc1ccc(Cl)cc1,-1.73%,
CN(N=O)c1ccc(O)c(O)c1,,1 µM (active)
Clc1cc(I)cc(Cl)c1NC1=NCCN1,44.8%,
N#CCCN,15.8%,
Cc1sc2ccccc2c1CC1=NCCN1,25.3%,
ClC1C(Cl)C(Cl)C(Cl)C(Cl)C1Cl (stereo not given),4.65%,
c1csc(C2(N3CCCCC3)CCCCC2)c1,-3.82%,
NC(Cc1ccc(N(CCCl)CCCl)cc1)C(=O)O (stereo not given),8.23%,
CCCCCCC(=O)O[C@H]1CC[C@H]2[C@@H]3CC[C@H]4CC(=O)C=C(C)[C@]4(C)[C@H]3CC[C@]12C,7.58%,
ClC=C(Cl)Cl,-0.112%,
N[C@@]1(C(=O)O)CC[C@@H](C(=O)O)C1,13.5%,
COC(=O)N1CCN(C(=O)Cc2ccc(Cl)c(Cl)c2)C(CN2CCCC2)C1 (stereo not given),14.6%,
NNC(N)=O,14.6%,
O=CC=O,1.75%,
CCNCC(O)c1cccc(O)c1 (stereo not given),-3.84%,
C[N+]1(C)C2CCC1CC(OC(=O)c1c[nH]c3ccccc13)C2 (stereo not given),-2.89%,
CCOC(=O)c1ccccc1C(=O)OCC,6.33%,
